Y pestis TopoI: Y. pestis Topo-I inhibition via cleavage products | Y. pestis Topo-I cleavage product accumulation, plate reader | activity, % at 10 µM | actives 0.064% (n = 360,000); in the data active means activity above about 50%, passing the limit was not always enough
Sa RN4220 lethal: kills Staphylococcus aureus RN4220; S. aureus RN4220 growth, OD600, 16 h; inhibition, % (test concentration not listed); actives 0.33% (n = 330,000); in the data active means inhibition above about 85%
Mtb hypoxia inh: inhibitors of hypoxia-regulated fluorescent reporter in Mycobacterium tuberculosis. M. tuberculosis hypoxia-regulated fluorescent reporter, fluorescence. fluorescence inhibition, % (no concentration beside the values). actives 0.1% (n = 300,000). AID 1159583; in the data active means fluorescence inhibition mostly above about 23%, no sharp cut-off; inactive means mostly below about 17%
BioA inh: blocks M. tuberculosis BioA enzyme activity; actives 0.096% (n = 360,000); inhibition, % at 9.99 µM; purified M. tuberculosis BioA enzyme, plate reader; in the data active means inhibition above about 40%
TcdB inh: blocks C. difficile toxin B glycohydrolase activity; P18177; TcdB glycohydrolase enzymatic assay, plate reader; inhibition, % at 9.99 µM; actives 0.24% (n = 350,000); in the data active means inhibition above about 10%
ugtP null kill: growth inhibition of S. aureus ugtP deletion strain | S. aureus RN4220 ugtP deletion, OD600 growth, 16 h | growth inhibition, % (test concentration not listed) | actives 0.54% (n = 330,000) | AID 1259309; in the data active means growth inhibition above about 68%
A number is an active result; . = inactive; / = no result given; ! = not active in a repeat. A selection: hits, their analogues and other compounds. The true share with any hit is near 0.75%.

SMILES | Y pestis TopoI | Sa RN4220 lethal | Mtb hypoxia inh | BioA inh | TcdB inh | ugtP null kill
CN(N=Cc1cc(Br)cc(Br)c1O)c1ccccc1 | / | . | . | / | / | .
COc1ccccc1N(CC(=O)Nc1cccc(C(F)(F)F)c1)S(C)(=O)=O | . | . | . | . | . | .
O=C(Nc1cc(Cl)cc(Cl)c1)Nc1cnccn1 | . | 100 | . | . | . | 100
CCN1/C(=C/c2ccc3ccccc3[n+]2CC)C=Cc2ccccc21 | . | / | / | . | / | /
O=[N+]([O-])c1ccc(O)c(C=NNC(=S)Nc2ccc(Cl)cc2Cl)c1 | / | . | . | / | / | 100
Cc1cc(C)c(C)c(S(=O)(=O)N2CCCCC2C(=O)O)c1C (centres undefined) | . | . | . | . | 15.0 | .
CCOC(=O)/C(C#N)=C1/C=C(C)NC(c2ccccc2O)=N1 | . | . | . | . | / | 83.2
CC(C)CC(NP(=O)(O)OC1OC(C)C(O)C(O)C1O)C(=O)NC(Cc1c[nH]c2ccccc12)C(=O)O (centres undefined) | / | . | . | / | / | .
Cc1c(N2C(=O)/C(=C/c3ccccc3)SC2=S)c(=O)n(-c2ccccc2)n1C | . | . | . | . | / | .
O=C(CCc1ccc(O)cc1)c1c(O)cc(O)cc1O | . | . | . | . | . | .
COC(=O)C1=C(c2ccc(F)cc2OCc2ccccc2)C[C@@H]2CC[C@H]1N2C(=O)N1CCCC1 | . | / | / | . | 10 | /
COc1ccc(OC)c(C=NNC(=O)CC(=O)NCc2ccccc2)c1 | / | . | . | / | / | .
Nn1cnnc1NN=Cc1cc([N+](=O)[O-])c(Cl)cc1Cl | / | . | . | / | / | .
CC(=O)Oc1cccc2c1C(=O)C1CC=CC(OC(C)=O)C1C2=O (centres undefined) | 60.9 | / | / | / | . | /
O=C(Oc1ccc(C=NNC(=O)c2ccccc2O)cc1)c1ccccc1 | / | . | . | / | / | .
Cc1ccc(C=c2sc3n(c2=O)CN(c2cccc(Br)c2)CN=3)o1 | / | . | / | / | / | .
CC(C)CN1C(Nc2ccccc2)=NCC1C (centres undefined) | / | . | . | / | / | .
CCC1=C(OC(=O)N(CC)CC)N2C(=O)OC(=NCC(=O)OC)[C@]2(C)C2C1=CCC1C(=O)N(CC)C(=O)C12 (some centres undefined) | / | . | . | / | / | .
CCC1=C(OC(=O)N(CC)CC)N2C(=O)OC(=NCC(=O)OC)[C@]2(Cc2ccccc2)C2C1=CCC1C(=O)NC(=O)C12 (some centres undefined) | / | . | . | / | / | .
COc1ccc(NC2CCCN(C(=O)CN3CCOC3=O)C2)cc1OC (centres undefined) | . | . | . | . | 12 | .
COc1cccc(C(=O)C2CCCN(Cc3ccc4nsnc4c3)C2)c1 (centres undefined) | . | . | . | . | . | .
Oc1nc(Nc2cccc(Cl)c2)sc1/C=C1\C=Nc2ccccc21 | . | 100 | . | . | . | 100
NS(=O)(=O)c1cccc(NC(=O)c2ccc(NS(=O)(=O)c3cccc([N+](=O)[O-])c3)cc2)c1 | . | . | . | . | 12.3 | .
COc1cc(OC)c(NC(=O)Cn2cccc2)cc1Cl | . | . | . | . | / | .
CCOC(=O)Cc1c(Sc2ccccc2)c2ccccc2n1C | . | . | . | / | . | 95
SMILES | Y pestis TopoI | Sa RN4220 lethal | Mtb hypoxia inh | BioA inh | TcdB inh | ugtP null kill
CCOc1ccc(NC(=O)c2ccc(CC)s2)c([N+](=O)[O-])c1 | . | . | . | . | 10.3 | .
O=C(NC(=S)Nc1ccc(F)c(Cl)c1)C1CC1 | . | . | . | . | . | .
Cc1nc(SCC(=O)N2CCNC2=O)c(C#N)c(C)c1C | . | / | / | . | 13 | /
Cc1ccccc1-n1c(C)n[nH]c1=S | . | . | . | . | . | .
O=C(C[C@@H]1C[C@@H]2c3cc(NC(=O)c4ccc5c(c4)OCO5)ccc3O[C@@H]2[C@@H](CO)O1)NCc1cccc(F)c1 | / | / | / | . | 17 | /
CCN1/C(=C/c2ccc3cc(C)ccc3[n+]2CC)Sc2cc(C)ccc21 | . | 100 | / | . | . | 100
O=C(Nc1nnc(-c2ccc3c(c2)CCCC3)o1)c1ccc(Cl)cc1Cl | . | 99 | . | . | . | 100
O=C(C[C@@H]1CC[C@H]2[C@@H](COC[C@H](O)CN2C(=O)c2ccccn2)O1)NC1CCC1 | / | / | / | . | 17 | /
CC1CCN(C(=O)c2[nH]cnc2C(=O)NC(Cc2ccccc2)C(=O)OC(C)(C)C)CC1 (centres undefined) | / | . | . | / | / | .
CN(C)c1nc(NN=Cc2ccccc2O)nc(Nc2ccc(F)cc2)n1 | / | 100 | . | / | / | 100
CC(NC(=O)c1nc[nH]c1C(=O)NCc1ccc(CNC(=O)OC(C)(C)C)cc1)C(=O)OC(C)(C)C (centres undefined) | / | . | . | / | / | .
Cn1cccc1C=NN1CCN(Cc2ccccc2Cl)CC1 | / | . | . | / | / | .
C=CCOc1c(Br)cc(/C=C2\SC(=Nc3ccccc3)NC2=O)cc1OC | 57 | . | . | . | . | .
COc1cc(/C=C/C(=O)OCC(=O)NC(=O)NC(C)C)ccc1OCC#N | . | . | . | . | / | .
Cc1ccc(NC(=O)C2CCCC2)c(Br)c1 | . | . | . | . | . | .
Oc1ccc(Cl)cc1Cc1ccccc1 | . | . | . | . | . | .
CC(C)OC(=O)c1cc2c(=O)[nH]c(C(Cl)(Cl)Cl)nc2o1 | . | 92 | . | / | . | 87
Cc1ccc(C(=O)NN=Cc2ccc(S(=O)(=O)O)o2)c(Cl)c1 | / | . | / | / | / | .
CCOC(=O)C1=C(CC)Nc2ccccc2N=C1NC(=O)Nc1ccc(Cl)c(Cl)c1 | . | 101 | . | . | . | 100
CCOC(=O)N1CCN(C(=S)NC(=O)c2ccc(F)c(F)c2)CC1 | . | . | . | / | 11 | .
O=C(NNC1=C(C(=O)C(F)(F)F)CCC1)c1ccc(Cl)cc1 | . | 101 | . | / | / | 100
NS(=O)(=O)c1ccc(NC(=S)NC(=O)C2CCCCC2)cc1 | . | . | . | . | . | 89
COc1ccccc1C1CN(c2ccccc2)N=C1c1cccs1 (centres undefined) | . | . | . | . | . | .
CC(=O)Nc1ccc(S(=O)(=O)Nc2nc3ccccc3nc2-n2ccc(=NC(=O)c3ccc(F)cc3)cc2)cc1 | . | / | / | . | 16 | /
COc1cc(C=c2sc3nc(-c4ccccc4)c(-c4ccccc4)n3c2=O)cc(OC)c1OC | / | . | . | / | / | .
SMILES | Y pestis TopoI | Sa RN4220 lethal | Mtb hypoxia inh | BioA inh | TcdB inh | ugtP null kill
CCCSc1cc(N2CCN(C)CC2)nc(-c2ccc(OC)cc2)n1 | . | . | . | / | / | 100
O=C(CSc1nc2ccccc2[nH]1)NN=Cc1ccco1 | / | . | . | / | / | .
O=C(C=Cc1ccc(F)cc1)NC(=S)N1CCOCC1 | / | . | . | / | / | .
O=C(Nc1ccc2oc(-c3ccncc3)nc2c1)c1ccc([N+](=O)[O-])o1 | . | 100 | / | . | . | .
CC(=NNC(=O)CN1CCN(Cc2ccccc2Cl)CC1)c1ccco1 | / | . | . | / | / | .
Cc1ccc(Oc2nnc(-c3ccccc3)c3ccccc23)cc1 | . | . | . | . | . | 89.6
Cc1nn(-c2ccccc2)c2c1C(c1ccc(O)c(O)c1)N1C(=N2)C(Nc2ccccc2)=Nc2ccccc21 (centres undefined) | . | . | . | . | / | .
Cc1cccc(NC(=O)CN(C)S(=O)(=O)c2cnc[nH]2)c1 | . | . | . | . | / | .
Cc1c(C(=O)N2CCN(S(=O)(=O)c3ccc(F)cc3)CC2)oc2ccccc12 | . | . | 39 | . | . | .
CC(C)(C)c1cnnn1-c1ccc(C=O)cc1 | . | . | . | / | / | .
COc1ccc(NC(=O)Nc2cccc3c2OC(CN(C)C(=O)Nc2c(C)noc2C)C(C)CN(C(C)CO)C3=O)cc1 (centres undefined) | / | . | . | / | / | .
N#CCC(=O)N1CC2(CC(c3cccc(NC(=O)COc4ccc(Cl)cc4)c3)=NO2)CC1C(N)=O (centres undefined) | / | . | . | / | / | .

Screens (PubChem)
